# Among all 33,000 compounds or so, about 40 (0.1%) were called active. Rule as the data show it: active = z-score below about -3; inactive = the rest. Shown is part of a subset that was picked to be rich in actives.
# Assay: inhibitors of measles virus growth in cells, primary screen, measles RdRp inhibitor project, cell-based, single point, HTS (AID 745)
# Conditions: infected Vero cells, GFP fluorescence, 64 h; hits give low values
row,Compound,z-score
1,O=C(O)c1ccc2c(c1)C(=O)N(c1cccc(Oc3ccc4c(c3)C(=O)N(c3ccccc3)C4=O)c1)C2=O,-2.01 (inactive)
2,Cc1ccc(S(=O)(=O)C2(C(=O)N(C)Cc3ccccc3)CC2)cc1,0.74 (inactive)
3,C=CCn1c(SCCCC)nc2sc3c(c2c1=O)CCC3,1.46 (inactive)
4,CCOc1ccccc1N(C)C(=O)C1c2cc(OC)c(OC)cc2C(=O)N(C)C1c1cccnc1 (stereo not drawn),1.17 (inactive)
5,COc1ccc(C2C(C(=O)Nc3ccccc3F)=C(C)NC3=C2C(=O)CCC3)cc1OC (stereo not drawn),0.03 (inactive)
6,CCCn1c(C(C)NC(=O)C(C)(C)C)nc2ccccc21 (stereo not drawn),-0.58 (inactive)
7,O=C(CSc1nc2c(cnn2-c2ccc(F)cc2)c(=O)[nH]1)N1CCCCCC1,-0.88 (inactive)
8,CCOP(=O)(Cc1cc(C(C)(C)C)c(O)c(C(C)(C)C)c1)OCC,-1.02 (inactive)
9,O=C1C(=O)N(c2nccs2)C(c2ccccc2Cl)/C1=C(\O)c1ccc(F)cc1 (stereo not drawn),1.65 (inactive)
10,Cc1cccc(NC(N)=Nc2nc(CSc3ccc(Cl)cc3)cc(=O)[nH]2)c1,0.03 (inactive)
11,COc1ccc(C2C(C(=O)Nc3ccc(Br)cc3C)c3ccccc3C(=O)N2C)cc1 (stereo not drawn),-0.56 (inactive)
12,COc1cccc(OC)c1C(=O)Oc1cccc2ccc(C)nc12,-0.39 (inactive)
13,CCC(=O)Nc1cccc(-c2nc3ncccc3o2)c1,0.77 (inactive)
14,COc1cc(C(=O)Nc2ccc(C(C)=O)cc2)cc(OC)c1OC,0.14 (inactive)
15,N#Cc1c(NC(=O)CCCC(=O)O)sc2c1CCCC2,-0.15 (inactive)
16,COc1ccc(OC)c(C=Nc2oc(-c3ccccc3)c(-c3ccccc3)c2C#N)c1,-1 (inactive)
17,CCOc1ccc(Nc2cc(C(=O)NCCN3CCCC3)c3ccccc3n2)cc1,-0.89 (inactive)
18,COc1ccc(C2Nc3ccccc3C(=O)N2c2ccc(Cl)cc2)cc1COc1ccccn1 (stereo not drawn),0.19 (inactive)
19,CC(C)(C)c1ccc(C(=O)Nc2ccc(N3CCOCC3)c(Cl)c2)cc1,-1.1 (inactive)
20,Cc1ccc2nc(N3CCC(C(=O)NC4CCCCC4)CC3)[nH]c2c1,3.44 (inactive)

row,Compound,z-score
1,CC(C)c1ccccc1NC(=O)c1ccccc1,0.08 (inactive)
2,O=C1CCCN1CCCn1c(=S)[nH]c2ccccc2c1=O,-0.96 (inactive)
3,CC(=O)c1cccc(N2C(=O)c3ccc(C(=O)OCC(=O)c4cccc([N+](=O)[O-])c4)cc3C2=O)c1,-0.12 (inactive)
4,Cc1cc(C)cc(NC(=O)c2cnn3c(C(F)(F)F)cc(-c4ccco4)nc23)c1,0.42 (inactive)
5,N=C1N=C(N)C(Cc2ccccc2)S1 (stereo not drawn),-0.59 (inactive)
6,CN1CCN(C(=O)c2cnn3c(C(F)(F)F)cc(-c4ccc(Br)cc4)nc23)CC1,-0.34 (inactive)
7,Cc1cccc(C)c1NC(=O)CSc1ccc([N+](=O)[O-])cn1,0.01 (inactive)
8,COc1ccc(OC)c(NC(=O)c2c(NCc3ccc(C)o3)sc3c2CCC3)c1,-1.95 (inactive)
9,CCCc1n(CC(O)COc2cccc(Cl)c2)c2ccccc2[n+]1C (stereo not drawn),0.55 (inactive)
10,CN(C)c1ccc(C(O)(c2ccccc2)c2ccccc2)cc1,-0.51 (inactive)
11,COC(=O)c1ccc(Sc2ccc(C)cc2)c([N+](=O)[O-])c1,0.34 (inactive)
12,COc1nc(SC)nnc1C,-5.82 (active)
13,COc1ccc(-c2cc(C(=O)Nc3sc4c(c3C(N)=O)CCCC4)no2)cc1,0.31 (inactive)
14,COc1cc(C2CC(=O)c3cnc(NC(C)=O)nc3C2)cc(OC)c1OC (stereo not drawn),1.22 (inactive)
15,COc1ccc(-n2cnc3cc(C(=O)NC4CCCC4)ccc32)cc1,-0.86 (inactive)
16,Nc1c(C(=O)Nc2ccc(Br)cc2)sc2nc3c(c(-c4ccco4)c12)CCCCC3,-0.89 (inactive)
17,CCCCNC(=O)c1ccc[nH]c1=S,0.16 (inactive)
18,Cc1cccc(NC(=O)c2cc3c(=O)n4cccc(C)c4nc3s2)c1,-1.13 (inactive)
19,O=C(CSc1nc2c([nH]c3ccccc32)c(=O)n1-c1cccc(Cl)c1)Nc1nccs1,-1.08 (inactive)
20,CC1=C(C(=O)OCC(C)C)C(c2ccc(OCc3ccccc3)cc2)N2C(=O)CCSC2=N1 (stereo not drawn),-0.14 (inactive)

row,Compound,z-score
1,CCCCNC(=O)c1cnn2c(C)c(Cc3ccccc3)c(C)nc12,-0.18 (inactive)
2,COc1cc(NS(=O)(=O)c2ccc(NC(=O)CN3C(=O)c4ccccc4C3=O)cc2)ncn1,-0.53 (inactive)
3,O=C1C2C3c4ccccc4C(Br)(c4ccccc43)C2C(=O)N1c1ccc([N+](=O)[O-])cc1 (stereo not drawn),-0.34 (inactive)
4,COc1ccc(C2/C(=C(\O)c3ccccc3)C(=O)C(=O)N2CO)cc1 (stereo not drawn),-0.38 (inactive)
5,COC(=O)c1sc(=S)n(-c2ccc(OC)c(Cl)c2)c1N,0.31 (inactive)
6,CCOc1ccccc1NC(=O)c1sc2ncnc(N3CCCCC3C)c2c1C (stereo not drawn),1.12 (inactive)
7,CCOc1ccc(-c2cc(C(=O)N3CCN(Cc4ccc5c(c4)OCO5)CC3)c3ccccc3n2)cc1,0.33 (inactive)
8,CC(=O)c1cccc(NC(=O)c2ccccc2C(=O)O)c1,-0.2 (inactive)
9,CCCCCCn1c(SCC(=O)c2ccccc2)nc2c1c(=O)[nH]c(=O)n2C,-0.58 (inactive)
10,Cc1ccc(CNC(=O)CCNC(=O)Cn2ccc3ccccc3c2=O)cc1,-0.31 (inactive)
11,Cn1c(=O)c(=O)n(C)c2cc(S(=O)(=O)N3CCCc4ccccc43)ccc21,-0.1 (inactive)
12,CC1(C)CC(=O)C2=C(C1)OC1=C(C(=O)CC(C)(C)C1)C2c1ccccc1C(=O)O,0.12 (inactive)
13,O=C1C2C3C=CC(C3)C2C(=O)N1c1ccc(Nc2ccc3c(c2)CCC3)c([N+](=O)[O-])c1 (stereo not drawn),-1.35 (inactive)
14,Cc1ccc2nc(-c3ccccc3)c(Nc3ccccc3C)n2c1,-1.03 (inactive)
15,COc1ccc(C=Cc2nc3ccccc3[nH]2)cc1,-0.15 (inactive)
16,Cc1ccc(-c2nnn(CC(=O)Nc3ccc(OC(F)(F)F)cc3)n2)cc1,0.34 (inactive)
17,CCOc1ccc(C(=O)Nc2ccc3nn(-c4ccc(OC)cc4)nc3c2)cc1Cl,0.27 (inactive)
18,CCOc1ccc(N=C2NC(=O)C(CC(=O)Nc3ccc(Br)cc3)S2)cc1 (stereo not drawn),-0.81 (inactive)

# Source: PubChem BioAssay AID745 (Emory University Molecular Libraries Screening Center, 2007)
